Measured values reported in PubChem BioAssay (EPA / NIEHS).
Results filed as inconclusive are left out. Activity calls are given as the source filed them. How the source made its calls, unless noted: active means hit-call score of the fitted dose curve at least 0.9, where 1 is the maximum; inconclusive means response in the unintended direction; inactive means score below 0.9.

Key:
[1] = ACEA_AR_agonist_AUC_viability: ACEA Biosciences xCELLigence Real-Time Cell Analysis on Androgen Receptor Agonism for Viability (AID 2283775);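 on AC50: viability read 80 hours after compound addition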
Method in brief: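 Real-time impedance tracking of 22Rv1 growth, readings every 5 min for 5 h then hourly; area-under-curve viability endpoint at 80 hours, relative to DMSO. Compounds at eight concentrations, 1:4 steps, top 100 uM, n = 2.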

[2] = ACEA_AR_antagonist_AUC_viability: ACEA Biosciences xCELLigence Real-Time Cell Analysis on Androgen Receptor Antagonism for Viability (AID 2283776);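 further: 22Rv1 human prostate cancer cells growing on impedance electrode plates; hits lower the growth signal relative to DMSO meaning cytotoxicity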
Method in brief: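 22Rv1 prostate cells, continuous dosing up to 100 uM final (0.5% DMSO max), duplicate plates. Growth measured by impedance; AUC at 80 h, loss of signal vs DMSO.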

[3] = CEETOX_H295R_MTT_cell_viability: Viability Assessment in the CeeTox HT-H295R MTT Assay (AID 2283718; active means hit-call score of the fitted dose curve at least 0.9, where 1 is the maximum; inactive means score below 0.9)
Method in brief: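 MTT reduction (0.5 mg/ml, 4 h at 37 C; absorbance at 570 and 650 nm) gave viability as background-corrected percent change versus controls. H295R cells had 48 h forskolin (10 uM) prestimulation, then 48 h chemical exposure at 0.1% DMSO.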

[4] = ACEA_ER_AUC_viability: ACEA Biosciences xCELLigence Real-Time Cell Analysis on Estrogen Receptor Agonism for Viability (AID 2283782);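 further: continuous compound exposure with impedance area under curve over 80 h; hit means loss of impedance signal meaning reduced cell growth or viability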
Method in brief: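 T-47D; phenol red-free RPMI1640 + 10% CS-FBS; 8 conc., 1:4 serial, max 100 uM final, ≤0.5% DMSO; n = 2; continuous exposure; impedance monitored to 80 h post-dose; AUC vs DMSO.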

[5] = STM_H9_OrnCyssISnorm_ratio: Stemina devTOX quickPredict H9 human embryonic stem cell (hESC)-based Assay for Ornithine (ORN):Cystine (CYSS) Ratio (AID 2283714)
Method in brief: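 Steps: H9 hESCs in pluripotent state dosed 72h, medium plus compound renewed every 24h; conditioned medium from the final 24h deproteinized in 40% acetonitrile; ORN and CYSS quantified by UPLC-HRMS with C13 spike-ins; ratio relative to vehicle.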

AR (gene 367) = AR (gene 367) (UniProt P10275); experiment: ACEA_AR_agonist_80hr: ACEA Biosciences xCELLigence Real-Time Cell Analysis on Androgen Receptor Agonism for Proliferation (AID 2283783);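 further: hits increase impedance growth signal above DMSO baseline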
AR (gene 367), sequence (P10275 whole entry, looked up): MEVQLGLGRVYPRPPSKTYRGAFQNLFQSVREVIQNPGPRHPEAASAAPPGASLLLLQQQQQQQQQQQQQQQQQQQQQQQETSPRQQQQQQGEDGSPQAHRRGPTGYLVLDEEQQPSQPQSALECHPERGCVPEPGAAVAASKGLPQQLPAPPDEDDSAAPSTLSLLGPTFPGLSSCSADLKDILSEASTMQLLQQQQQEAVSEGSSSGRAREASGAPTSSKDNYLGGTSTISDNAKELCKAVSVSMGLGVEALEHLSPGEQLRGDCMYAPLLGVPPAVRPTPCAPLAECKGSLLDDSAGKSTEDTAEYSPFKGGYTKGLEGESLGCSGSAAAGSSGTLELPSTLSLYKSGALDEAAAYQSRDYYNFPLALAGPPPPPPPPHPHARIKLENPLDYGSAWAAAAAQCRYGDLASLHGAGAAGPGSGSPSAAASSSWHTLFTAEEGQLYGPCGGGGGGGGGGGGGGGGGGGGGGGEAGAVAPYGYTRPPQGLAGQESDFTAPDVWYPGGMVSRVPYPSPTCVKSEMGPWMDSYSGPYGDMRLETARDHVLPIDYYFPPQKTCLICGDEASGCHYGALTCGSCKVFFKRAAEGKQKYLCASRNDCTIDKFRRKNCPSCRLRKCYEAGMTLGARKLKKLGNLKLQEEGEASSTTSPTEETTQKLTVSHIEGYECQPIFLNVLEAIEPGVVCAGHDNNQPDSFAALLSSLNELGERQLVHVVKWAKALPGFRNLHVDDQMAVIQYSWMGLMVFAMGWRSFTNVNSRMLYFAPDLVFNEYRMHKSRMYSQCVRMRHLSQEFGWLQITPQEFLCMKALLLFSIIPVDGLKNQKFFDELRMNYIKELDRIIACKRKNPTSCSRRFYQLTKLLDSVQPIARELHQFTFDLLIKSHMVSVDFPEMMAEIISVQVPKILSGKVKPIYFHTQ
Method in brief: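 Androgen-driven proliferation in 22Rv1 cells is tracked as electrical impedance, taken 80 h after continuous exposure to compound (eight concentrations, 1:4 steps, maximum 100 uM final). Activity is fitted in the positive direction with DMSO as baseline.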

CCOC(=O)CC
outcome [1]: inactive | outcome [2]: inactive

C1=CCCC1
outcome [3]: inactive | outcome [4]: inactive

O=C(O)CCCC[C@@H]1SC[C@@H]2NC(=O)N[C@@H]21
outcome [1]: inactive | outcome [2]: inactive | outcome [4]: inactive

O=C(OCC1CCC2OC2C1)C1CCC2OC2C1 (stereo not drawn)
AC50 [1]: 9.05 µM (active) | outcome [4]: inactive

O=C(C(Cl)Cl)N1CCOC12CCCCC2
AC50 [1]: 9.81 µM (active) | AC50 [2]: 11 µM (active)

NC(=O)NNC(N)=O
outcome [4]: inactive

O=C1C(N(CO)C(=O)NCO)N(CO)C(=O)N1CO (stereo not drawn)
outcome [1]: inactive | outcome [4]: inactive

CC(C)=CCC[C@H](C)CCO
outcome [1]: inactive | outcome [2]: inactive | outcome [4]: inactive

CC[C@H]1OC(=O)[C@H](C)[C@@H](O[C@H]2C[C@@](C)(OC)[C@@H](O)[C@H](C)O2)[C@H](C)[C@@H](O[C@@H]2O[C@H](C)C[C@H](N(C)C)[C@H]2O)[C@](C)(O)C[C@@H](C)C(=NOCOCCOC)[C@H](C)[C@@H](O)[C@]1(C)O
outcome [4]: inactive

CCCCCCCCCCOS(=O)(=O)O
outcome [2]: inactive | outcome [4]: inactive

CCCCC(CC)CCC(CC(C)C)OS(=O)(=O)O (stereo not drawn)
AC50 [1]: 4.29 µM (active) | outcome [2]: inactive | outcome [4]: inactive

COCCOCCOCCOCCOC
outcome [4]: inactive

CCOC(=O)c1ccccc1C(=C1C=C(Br)C(=O)C(Br)=C1)c1cc(Br)c(O)c(Br)c1
AC50 [5]: 3.9 µM (active)

CCCc1ccc(OC)cc1
outcome [1]: inactive | outcome [2]: inactive | outcome [4]: inactive | outcome (AR (gene 367)): inactive

CC(C)c1ccc2c(C(C)C)cc(C(C)C)c(S(=O)(=O)O)c2c1
outcome [1]: inactive | outcome [4]: inactive | outcome (AR (gene 367)): inactive

CCCCCCCOC(=O)CCC
outcome [1]: inactive | outcome [2]: inactive | outcome [4]: inactive

S=C(NC1CCCCC1)NC1CCCCC1
outcome [3]: inactive | outcome [4]: inactive

CC(C)(C)c1ccc(OC(=O)c2ccccc2O)cc1
AC50 [1]: 0.106 µM (active) | AC50 [2]: 0.0777 µM (active) | AC50 [4]: 66.2 µM (active)

CCCCNc1ccc(NCCCC)c2c1C(=O)c1ccccc1C2=O
outcome [3]: inactive

Oc1ccc(Cl)cc1Cc1cc(Cl)ccc1O
outcome [3]: inactive | AC50 [1]: 11.5 µM (active) | AC50 [2]: 8.53 µM (active) | AC50 [4]: 17.7 µM (active) | outcome (AR (gene 367)): inactive

CC(=O)CC(N)=O
outcome [4]: inactive

CC(CC=O)CCCC(C)(C)O (stereo not drawn)
outcome (AR (gene 367)): inactive
